From PubChem BioAssay (NCATS)
Inconclusive results are not listed. Calls of active or inactive are those of the source. Calls follow the shape of the dose curve; as a rule, active = well fitted inhibition curve with a large enough effect; inconclusive = small, poorly fitted or top-dose-only effect; inactive = flat fitted curve, though single readings scatter.

What was measured:
[1] = molecular target: Glutathione peroxidase 1 (Homo sapiens) (UniProt P07203); test: Primary qHTS Assay for Inhibitors of Recombinant Selenoprotein Glutathione Peroxidase 1 (GPX1) (AID 1845191); details: recombinant GPX1, GR-coupled NADPH fluorescence, 15 min; series mostly up to 27.7 µM; also: nearly all actives have a fitted effect of over 65% in size
Chain of Glutathione peroxidase 1 (Homo sapiens) (P07203 whole entry, looked up): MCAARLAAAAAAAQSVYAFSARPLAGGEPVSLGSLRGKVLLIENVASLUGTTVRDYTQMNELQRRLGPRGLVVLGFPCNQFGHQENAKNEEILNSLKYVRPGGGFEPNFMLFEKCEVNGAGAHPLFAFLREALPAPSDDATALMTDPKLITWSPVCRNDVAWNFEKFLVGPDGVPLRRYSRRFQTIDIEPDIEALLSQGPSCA
How it was run: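 Recombinant GPX1 (10 nM final) was preincubated with compound for 30 min at room temperature, then reacted with 1 mM GSH, 0.5 mM CHP, 0.5 mM NADPH and 100 nM glutathione reductase; NADPH fluorescence (340/450 nm) was read at 0 and 15 min.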

[2] = molecular target: Phospholipid hydroperoxide glutathione peroxidase GPX4 (Homo sapiens) (UniProt P36969); test: Primary qHTS Assay for Inhibitors of Recombinant Selenoprotein Glutathione Peroxidase 4 (GPX4) (AID 1845192); details: recombinant GPX4, GR-coupled NADPH fluorescence, 15 min; series mostly up to 27.8 µM; also: nearly all actives have a fitted effect of over 65% in size
Chain of Phospholipid hydroperoxide glutathione peroxidase GPX4 (Homo sapiens) (P36969 whole entry, looked up): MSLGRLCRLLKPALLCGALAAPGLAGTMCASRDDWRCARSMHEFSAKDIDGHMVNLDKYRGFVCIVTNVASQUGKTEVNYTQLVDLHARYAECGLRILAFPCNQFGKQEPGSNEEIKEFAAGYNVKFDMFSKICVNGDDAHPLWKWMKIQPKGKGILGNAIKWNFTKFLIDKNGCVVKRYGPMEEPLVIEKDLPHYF
How it was run: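 GR-coupled readout: 100 nM GR, 1 mM GSH, 0.5 mM NADPH; NADPH fluorescence (ex 340/em 450 nm) read at t=0 and after 15 min RT. GPX4 200 nM, preincubated 30 min with compound; substrate 0.5 mM CHP.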

[3] = molecular target: Luciferin 4-monooxygenase (Photinus pyralis) (UniProt P08659); test: Primary firefly luciferase (FLuc) qHTS assay for identification of artifact compounds. (AID 1845220); details: purified firefly luciferase, luminescence, 5 min; series mostly up to 54.1 µM; also: nearly all actives have a fitted effect of over 60% in size
How it was run: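 In this counter-screen for luciferase artifacts, test compounds met substrate (10 uM each luciferin and ATP) before 10 nM enzyme started the reaction. Light output was measured 5 min later.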

Measured: Potency

C=C1C(O)CC2C(C(=O)O)=COC(O[C@@H]3O[C@H](COC(=O)c4ccc(O)cc4)[C@@H](O)[C@H](O)[C@H]3O)C12 (stereo partly drawn)
inactive: all assays above

O=C(O)c1ccnc(-c2cc(C(=O)NCCc3ccccc3)ccn2)c1
inactive: all assays above

C=C[C@@](C)(CCC=C(C)C)O[C@@H]1O[C@H](CO[C@@H]2OC[C@H](O)[C@H](O)[C@H]2O)[C@@H](O)[C@H](O)[C@H]1O
inactive: all assays above

COc1cc2c(cc1OC)N1C(=O)C[C@@]34C=CC[N@+]5([O-])CC[C@H]2[C@H](CC3)[C@@]145
inactive: all assays above

COC(=O)C1=CO[C@@H](O[C@@H]2O[C@H](CO)[C@@H](O)[C@H](O)[C@H]2O)[C@H]2[C@@H]1[C@H](O)C[C@]2(C)O
inactive: all assays above

Oc1ccc2c(-c3c(-c4ccccn4)nn4c3CCC4)ccnc2c1
inactive: all assays above

C/C(CO)=C1/CCC23COC(C2)C(O)(C(=O)O)CCC13 (stereo not drawn)
inactive: all assays above

COC(=O)C1=COC(OC2OC(CO)C(O)C(O)C2O)C2C(C)C(OC(C)=O)C(OC(=O)c3ccccc3)C12 (stereo not drawn)
inactive: all assays above

C=CC(C)(O)CC/C=C(\C)C1CC=C(C)C(=O)O1 (stereo not drawn)
inactive: all assays above

COc1cc(CC2COC(c3ccc(OC4OC(CO)C(O)C(O)C4O)c(OC)c3)C2CO)ccc1O (stereo not drawn)
inactive: all assays above

CC1=C2C(=O)C=C(CO)C2[C@H]2OC(=O)[C@H](C)[C@@H]2[C@@H](OC(=O)Cc2ccc(O)cc2)C1 (stereo partly drawn)
inactive: all assays above
